Data published in PubChem BioAssay (NCI).
About 83,000 compounds went through this panel and 20% of them were active in at least one assay; those are over-represented in the sample as a whole.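 Note: values are percent growth. 100 is the growth of untreated cells, values between 100 and 0 indicate rising inhibition; between -100 and 0 indicates cell death.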 Calls of active or inactive are those of the source. Rule for the calls: active = growth percent below 10; inactive = the rest.

Key:
Assay in all cases: NCI-60 one-dose screen, 48 h (100 = growth as untreated, 0 = no growth, -100 = all killed)
Details in all cases: 10 µM unless noted
[1] = system: NCI-H23 lung
[2] = system: NCI-H226 lung
[3] = system: NCI-H322M lung
[4] = system: HOP-62 NSCLC
[5] = system: NCI-H460 lung
[6] = system: NCI-H522 lung
[7] = system: A549/ATCC NSCLC
[8] = system: 786-0 renal
[9] = system: COLO 205 colon
[10] = system: DU-145 prostate
[11] = system: K-562 leukemia
[12] = system: MALME-3M melanoma
[13] = system: MDA-MB-231 breast
[14] = system: RXF 393 renal
[15] = system: SF-268 CNS
[16] = system: SF-295 CNS
[17] = system: SF-539 CNS
[18] = system: UACC-257 melanoma
[19] = system: M14 melanoma

Measured: growth

COc1ncnc2[nH]cc(CN3CCN(c4ccc(F)cc4)CC3)c12
inactive: [1] 98.4% | [2] 103% | [3] 107% | [4] 107% | [5] 108% | [6] 95.1% | [7] 96.5% | [8] 103% | [9] 116% | [10] 116% | [11] 108% | [12] 103% | [13] 117% | [14] 111% | [15] 104% | [16] 98.1% | [17] 108% | [18] 99.8% | [19] 106%

O=C(Nc1ccncc1)C(=O)c1cn(S(=O)(=O)c2cccc(Cl)c2F)c2ccccc12
inactive: [1] 63.7% | [2] 75% | [3] 96.7% | [4] 89.6% | [5] 90% | [6] 35.2% | [7] 82.8% | [8] 77.3% | [9] 106% | [10] 96.9% | [11] 23.9% | [12] 53.7% | [13] 78.2% | [14] 92.5% | [15] 80.6% | [16] 67.9% | [17] 83.2% | [18] 89.6% | [19] 59.2%

CC(C)=CC[C@@H]1CC2(CC=C(C)C)C(=O)C(OC3(C(=O)c4ccccc4)C(=O)C4(CC=C(C)C)C[C@@H](CC=C(C)C)C(C)(C)C(CC=C(C)C)(C4=O)C3=O)(C(=O)c3ccccc3)C(=O)C(CC=C(C)C)(C2=O)C1(C)C (some centres undefined)
active: [2] -4.96% | [3] 3.49% | [4] 0.307% | [5] -9.89% | [6] -28.8% | [7] 6% | [9] -22.3% | [10] 2.13% | [11] 4.86% | [12] -28.8% | [13] -11.3% | [14] 4.28% | [16] -13.4% | [17] -18.5% | [18] -19.7% | [19] -2.59%
inactive: [1] 10.3% | [8] 11.6% | [15] 14.5%

N/C(=N\OC(=O)c1ccccc1)C(Cc1ccccc1)C(=O)NOC(=O)c1ccccc1 (centres undefined)
inactive: [1] 46.6% | [2] 95.1% | [3] 89% | [8] 48.7% | [9] 69.3% | [10] 16.2% | [12] 59.2% | [13] 70.7% | [14] 53.4% | [17] 13.6% | [18] 88.8% | [19] 48.3%
active: [4] 1.55% | [5] 5.54% | [6] -53.7% | [7] -60.3% | [11] -6.89% | [15] 1.91% | [16] -14.7%

O=C(Cc1ccc([N+](=O)[O-])cc1)Oc1ccccc1
inactive: [1] 109% | [2] 111% | [3] 103% | [4] 102% | [5] 114% | [6] 97.2% | [7] 111% | [8] 104% | [9] 109% | [10] 129% | [11] 104% | [12] 146% | [13] 108% | [14] 122% | [15] 111% | [16] 121% | [17] 105% | [18] 110% | [19] 106%

C=C1C(=O)O[C@H]2[C@H]1CC/C(COC(=O)NCc1cccc(OC)c1)=C\CC[C@@]1(C)O[C@@H]21
inactive: [1] 73.4% | [2] 67.3% | [3] 90.6% | [4] 65.6% | [5] 55% | [7] 50.7% | [10] 19.7% | [13] 64.4% | [15] 58.2% | [16] 71.5% | [17] 21.4% | [18] 25.4%
active: [6] -70.3% | [8] -48.9% | [9] -71.3% | [11] 4.46% | [12] -26.4% | [14] -57.1% | [19] -7.62%

Cc1cccc(/C=N/n2c(-c3ccc(Cl)cc3)nc3c(Br)cc(Br)cc3c2=O)c1
inactive: [1] 29.2% | [2] 37.9% | [3] 53.8% | [4] 33.8% | [5] 29.1% | [6] 38.1% | [7] 31.4% | [8] 51.9% | [9] 46.8% | [10] 66.2% | [11] 65.7% | [12] 70% | [13] 44.9% | [14] 61.3% | [15] 69.9% | [16] 35.4% | [17] 70% | [18] 76.3% | [19] 60.4%

COc1ccc(Oc2nc(Nc3ccc(N4CCOCC4)cc3)ncc2NC(=O)Nc2cccc(OC)c2)cc1
inactive: [1] 72.2% | [2] 42.1% | [3] 53.3% | [4] 64.7% | [5] 41.5% | [6] 23.7% | [7] 41.7% | [8] 80.7% | [9] 17.8% | [10] 47.5% | [11] 57% | [12] 69.7% | [13] 28.8% | [14] 39.4% | [15] 74.4% | [16] 81.1% | [17] 28.3% | [18] 91.5% | [19] 71.9%

CCCCOC(=O)c1cc(O)c(O)c(O)c1
active: [6] -1.17%
inactive: [1] 88.2% | [2] 96.7% | [3] 86.5% | [4] 76.2% | [5] 58.9% | [7] 64.7% | [8] 79.2% | [9] 101% | [10] 74% | [11] 66.3% | [12] 122% | [13] 66.4% | [14] 82% | [15] 53.5% | [16] 102% | [17] 48.5% | [18] 96.4% | [19] 84.1%

Cn1cnc([N+](=O)[O-])c1S(=O)(=O)Oc1ccccc1
inactive: [1] 101% | [2] 91.6% | [3] 109% | [4] 96.1% | [5] 105% | [7] 106% | [8] 95.2% | [10] 70.4% | [11] 31.8% | [13] 99.4% | [14] 74.1% | [15] 101% | [16] 110% | [17] 93.8% | [18] 90.9% | [19] 53.1%
active: [6] -75.7% | [9] -16.9% | [12] -60.9%

Cc1c2c(cc3c1[nH]c1ccccc13)C=NCC2
inactive: [1] 88.7% | [2] 93% | [3] 99.7% | [4] 96% | [5] 95.5% | [6] 75.1% | [7] 91.5% | [8] 80.8% | [9] 78.2% | [10] 94.9% | [11] 62.3% | [12] 103% | [13] 90.4% | [14] 84.9% | [15] 95.5% | [16] 92.4% | [17] 92.8% | [18] 106% | [19] 91%

C=C1C(=O)O[C@H]2[C@H]1CC/C(COC(=O)NCc1cn(C)c3ccccc13)=C\CC[C@@]1(C)O[C@@H]21
active: [5] 5.72% | [6] -80.2% | [8] -87.8% | [9] -75.3% | [10] -42.6% | [11] -16.5% | [12] -34.3% | [13] -8.6% | [14] -93.7% | [17] -34.6% | [18] -15% | [19] -42.1%
inactive: [1] 38.4% | [2] 35.8% | [3] 80.6% | [4] 32.8% | [7] 21% | [15] 24.2% | [16] 63.2%

COc1cc(-c2nn(C(=O)NCCN3CCN(C)CC3)cc2-c2ccncc2)ccc1Cl
inactive: [1] 90.5% | [2] 27.1% | [3] 106% | [4] 41.6% | [5] 93.5% | [6] 75.3% | [7] 57% | [8] 59.3% | [9] 50.9% | [10] 87.2% | [11] 83.9% | [12] 77.8% | [13] 70.5% | [14] 42.3% | [15] 46.2% | [16] 88.2% | [17] 63.6% | [18] 86.2% | [19] 68.9%

Nc1c(C(=O)C[C@@H](N)CO)ccc2c1C(=O)CCO2
inactive: [1] 55.2% | [2] 76.3% | [3] 16.7% | [4] 28.1% | [5] 13% | [6] 45.1% | [7] 40.4% | [8] 78.6% | [9] 46.9% | [10] 42.9% | [11] 33.4% | [12] 48.2% | [13] 61% | [14] 90.7% | [15] 43.6% | [16] 48.3% | [17] 41.3% | [18] 65.4% | [19] 48.6%

CN(C)c1ccc(/C=C\c2cccc[n+]2C)cc1
active: [9] -35.6%
inactive: [1] 46.6% | [2] 67.7% | [3] 102% | [4] 48% | [5] 69.5% | [6] 30.5% | [7] 20.8% | [8] 69.3% | [10] 70.1% | [11] 21% | [12] 57.4% | [13] 73.4% | [14] 86.6% | [15] 26.7% | [16] 19% | [17] 58.9% | [18] 31.7% | [19] 69.6%

Nc1nc(NC2CC2)cc(-c2cccc(Cl)c2Cl)n1
inactive: [1] 71.7% | [2] 92.3% | [3] 101% | [4] 47.1% | [5] 27.6% | [7] 32.6% | [8] 69.2% | [9] 44.1% | [10] 78.3% | [11] 18.9% | [12] 64.4% | [13] 66.8% | [14] 73.3% | [15] 67.6% | [16] 55.7% | [17] 55.7% | [18] 49.8% | [19] 18.3%
active: [6] 3.95%
